In PubChem BioAssay (Tox21):
Records with an inconclusive call do not appear. Active and inactive are the calls of the source. Unless noted, calls follow the shape of the full dose curve.

Experiments:
[1] = Nuclear factor erythroid 2-related factor 2/antioxidant responsive element (Nrf2/ARE) small molecule agonists: qHTS cell viability counter screen in human keratinocytes (AID 1919968; active = well fitted cell-killing curve with a large enough effect in the repeat runs; also: nearly all actives have a fitted effect of over 55% in size)
Method in brief: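 After a 5 h attachment period, ARE-reporter keratinocytes were dosed with compounds in DMSO and then cultured 23 h at 37 C. Cell viability came from CellTiter-Fluor signal read after a further 1 h.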

[2] = Nuclear factor erythroid 2-related factor 2/antioxidant responsive element (Nrf2/ARE) small molecule agonists: luciferase reporter gene qHTS assay in human keratinocytes (AID 1919969); also: nearly all actives have a fitted effect of over 35% in size
[3] = target: Gonadotropin-releasing hormone receptor (Homo sapiens) (UniProt P30968); experiment: Human gonadotropin-releasing hormone receptor (GnRHR) small molecule agonists, calcium flux assay in GnRHR-HEK293 cells (AID 1920063); also: nearly all actives have a fitted effect of over 35% in size
Gonadotropin-releasing hormone receptor (Homo sapiens), sequence (P30968 whole entry, looked up): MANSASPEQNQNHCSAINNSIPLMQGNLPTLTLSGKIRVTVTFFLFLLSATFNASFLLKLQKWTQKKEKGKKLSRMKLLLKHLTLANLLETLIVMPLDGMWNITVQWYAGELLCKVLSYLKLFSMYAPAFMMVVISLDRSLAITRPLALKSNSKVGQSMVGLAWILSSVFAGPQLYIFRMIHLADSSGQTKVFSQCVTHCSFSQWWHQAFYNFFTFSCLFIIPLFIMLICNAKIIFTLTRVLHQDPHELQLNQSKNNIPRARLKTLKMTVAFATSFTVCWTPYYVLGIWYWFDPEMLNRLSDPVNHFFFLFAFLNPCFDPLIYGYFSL
Method in brief: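 We seeded human GnRHR-expressing HEK293 cells for 18 hours, loaded them with calcium dye for an hour at 37 C, added test compounds, and recorded fluorescence intensity kinetically for three minutes.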

[4] = G protein-coupled receptor (GPCR) small molecule agonists, calcium flux assay: HEK293 wild type cell line counter screen (AID 1920065)
Method in brief: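 Calcium-sensitive dye, loaded 1 h at 37 C into cells cultured 18 h, reports compound-evoked calcium release as fluorescence (Ex/Em 480/540), measured over 3 min. Agonist mode; 15-point titrations, triplicate.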

[5] = p53 small molecule agonists, cell-based qHTS assay with human liver microsomes (AID 1963577);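 also: p53 response element beta-lactamase reporter cells with liver microsomes plus NADPH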
Method in brief: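 16 h, 37 C exposure of p53RE-bla cells to compounds with human liver microsomes and NADPH (0.5 mg/mL final each); detection via LiveBLAzer mixture, 2 h dark at room temperature.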

[6] = p53 small molecule agonists, cell-based qHTS assay with rat liver microsomes (AID 1963578)
Method in brief: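 With rat liver microsomes and NADPH present (0.5 mg/mL final each), p53RE-bla cells are treated with compound for 16 h at 37 C. LiveBLAzer detection mixture is then applied for 2 h at room temperature in the dark.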

[7] = p53 small molecule agonists, cell-based qHTS assay with human liver microsomes: qHTS cell viability counter screen (AID 1963579); also: nearly all actives have a fitted effect of over 45% in size
Method in brief: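 In this multiplexed counter screen, the reporter plates were subsequently treated with CellTiter-Glo so that cell viability, reflected by luminescence, could be recorded for p53RE-bla cells dosed 16 h with compounds under microsomal activation (HLM and NADPH).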

[8] = p53 small molecule agonists, cell-based qHTS assay: qHTS cell viability counter screen (AID 1963581); also: nearly all actives have a fitted effect of over 45% in size
Method in brief: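 Following 5 h attachment, HCT-116 p53RE-bla cells took up compound for 16 h at 37 C; the reporter was read with B/G FRET substrate (2 h RT), and viability then via CellTiter-Glo ATP luminescence.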

[9] = p53 small molecule agonists, cell-based qHTS assay (AID 1963582; active = well fitted activation curve with a large enough effect in the signal ratio in the repeat runs, not every such curve was filed as active; the % refers to the signal ratio)
Method in brief: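 In this cell-based concentration-response screen, a p53 response element drives beta-lactamase; cells received DMSO-borne compounds after 5 h culture and were incubated a further 16 h before FRET substrate development.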

[10] = target: 5-hydroxytryptamine receptor 2A (Homo sapiens) (UniProt P28223); experiment: 5-hydroxytryptamine receptor 2A (HTR2A) small molecule antagonists, cell-based qHTS assay (AID 1963586); also: nearly all actives have a fitted effect of over 45% in size
5-hydroxytryptamine receptor 2A (Homo sapiens), sequence (P28223 whole entry, looked up): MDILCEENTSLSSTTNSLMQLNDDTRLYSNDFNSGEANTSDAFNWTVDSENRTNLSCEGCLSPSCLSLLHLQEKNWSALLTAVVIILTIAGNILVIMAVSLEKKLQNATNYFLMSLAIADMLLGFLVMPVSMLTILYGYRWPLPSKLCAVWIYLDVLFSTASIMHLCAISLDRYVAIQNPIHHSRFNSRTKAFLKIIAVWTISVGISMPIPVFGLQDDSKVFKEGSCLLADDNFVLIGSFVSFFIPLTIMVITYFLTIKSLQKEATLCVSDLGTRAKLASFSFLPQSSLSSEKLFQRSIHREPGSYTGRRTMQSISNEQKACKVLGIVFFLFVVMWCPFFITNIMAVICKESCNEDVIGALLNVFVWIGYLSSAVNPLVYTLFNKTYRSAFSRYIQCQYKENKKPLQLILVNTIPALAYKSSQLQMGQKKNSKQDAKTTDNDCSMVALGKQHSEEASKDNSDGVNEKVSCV
Method in brief: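 Antagonist-mode intracellular calcium assay: DOI (4 nM) added after 5 min compound pre-incubation at room temperature to dye-loaded HTR2A-CHO cells. Fluorescence followed for 3 min, sampled every second.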

[11] = target: 5-hydroxytryptamine receptor 2A (Homo sapiens) (UniProt P28223); experiment: 5-hydroxytryptamine receptor 2A (HTR2A) small molecule agonists, cell-based qHTS assay (AID 1963587); also: nearly all actives have a fitted effect of over 30% in size
Method in brief: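 Kinetic calcium-flux fluorescence (2 min, 1 sec intervals) after compound addition in agonist mode. HTR2A-CHO cells were cultured 18 h, then dye-loaded 1 h at 37 C.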

[12] = target: Muscarinic acetylcholine receptor M1 (Homo sapiens) (UniProt P11229); experiment: Cholinergic receptor muscarinic 1 (CHRM1) small molecule antagonists, cell-based qHTS assay (AID 1963588); also: nearly all actives have a fitted effect of over 40% in size
Muscarinic acetylcholine receptor M1 (Homo sapiens), sequence (P11229 whole entry, looked up): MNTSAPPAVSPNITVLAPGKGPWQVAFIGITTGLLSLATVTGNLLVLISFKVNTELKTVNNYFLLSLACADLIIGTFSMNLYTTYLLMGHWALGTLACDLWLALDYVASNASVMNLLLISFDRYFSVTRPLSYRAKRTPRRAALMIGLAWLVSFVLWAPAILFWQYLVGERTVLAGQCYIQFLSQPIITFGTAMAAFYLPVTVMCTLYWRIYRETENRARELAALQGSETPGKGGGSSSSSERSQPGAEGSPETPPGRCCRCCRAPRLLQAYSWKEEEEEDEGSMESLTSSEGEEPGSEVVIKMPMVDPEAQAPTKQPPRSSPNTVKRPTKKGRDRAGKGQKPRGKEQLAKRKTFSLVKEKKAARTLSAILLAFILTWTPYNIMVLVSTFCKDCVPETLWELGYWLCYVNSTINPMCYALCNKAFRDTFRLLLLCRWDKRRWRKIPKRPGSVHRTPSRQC
Method in brief: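 CHRM1-CHO calcium-flux assay, antagonist mode. Cells were seeded 18 h, dye-loaded 1 h at 37 C and given compound for 5 min at RT, then acetylcholine was added at 50nM. FDSS fluorescence was read 3 min; 15 concentrations, three runs.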

[13] = target: Muscarinic acetylcholine receptor M1 (Homo sapiens) (UniProt P11229); experiment: Cholinergic receptor muscarinic 1 (CHRM1) small molecule agonists, cell-based qHTS assay (AID 1963589); also: nearly all actives have a fitted effect of over 35% in size
Method in brief: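 Measures agonist-induced intracellular calcium rise. Stable human CHRM1 CHO line, 1 h dye load at 37 C, compounds from DMSO, kinetic fluorescence read.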

[14] = cAMP Responsive Elements (CRE) small molecule antagonists, cell-based qHTS assay (AID 1963591; active = well fitted inhibition curve with a large enough effect in the signal ratio in the repeat runs, not every such curve was filed as active; the % refers to the signal ratio)
Method in brief: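 HEK293T cells carrying a CRE-driven beta-lactamase reporter receive compound and NKH477 (0.25 uM final) for 3 h. Fluorescence from LiveBLAzer B/G FRET substrate is read after 2 h at room temperature.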

[15] = target: Beta-2 adrenergic receptor (Homo sapiens) (UniProt P07550); experiment: Adrenergic beta2 receptor (ADRB2) small molecule antagonists, cell-based qHTS assay (AID 1963592); also: series mostly up to about 92 µM; nearly all actives have a fitted effect of over 50% in size
Beta-2 adrenergic receptor (Homo sapiens), sequence (P07550 whole entry, looked up): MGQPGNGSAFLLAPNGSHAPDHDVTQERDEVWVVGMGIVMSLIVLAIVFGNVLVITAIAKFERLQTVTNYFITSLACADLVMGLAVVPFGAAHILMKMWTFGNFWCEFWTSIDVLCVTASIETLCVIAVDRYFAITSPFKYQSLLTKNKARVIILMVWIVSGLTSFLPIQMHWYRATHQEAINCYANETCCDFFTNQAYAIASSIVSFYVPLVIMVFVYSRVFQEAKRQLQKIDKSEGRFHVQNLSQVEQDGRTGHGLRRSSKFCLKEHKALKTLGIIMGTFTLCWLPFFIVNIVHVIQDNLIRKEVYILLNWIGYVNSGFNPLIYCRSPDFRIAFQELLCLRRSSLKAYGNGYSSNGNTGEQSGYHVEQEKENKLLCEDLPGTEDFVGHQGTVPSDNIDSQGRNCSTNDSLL
Method in brief: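 Cells (CHO, stable ADRB2 overexpression) incubated 18-20hr at 37C; compounds added from DMSO; agonist mix (1nM isoproterenol, 100uM IBMX, 25uM Ro-20-1724) added; 0.5hr RT; d2-cAMP and anti-cAMP-cryptate added; 1hr RT; 665/615 nm read.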

[16] = target: D(2) dopamine receptor (Homo sapiens) (UniProt P14416); experiment: Dopamine D2 receptor (DRD2) small molecule agonists, cell-based qHTS assay (AID 1963594); also: nearly all actives have a fitted effect of over 35% in size
D(2) dopamine receptor (Homo sapiens), sequence (P14416 whole entry, looked up): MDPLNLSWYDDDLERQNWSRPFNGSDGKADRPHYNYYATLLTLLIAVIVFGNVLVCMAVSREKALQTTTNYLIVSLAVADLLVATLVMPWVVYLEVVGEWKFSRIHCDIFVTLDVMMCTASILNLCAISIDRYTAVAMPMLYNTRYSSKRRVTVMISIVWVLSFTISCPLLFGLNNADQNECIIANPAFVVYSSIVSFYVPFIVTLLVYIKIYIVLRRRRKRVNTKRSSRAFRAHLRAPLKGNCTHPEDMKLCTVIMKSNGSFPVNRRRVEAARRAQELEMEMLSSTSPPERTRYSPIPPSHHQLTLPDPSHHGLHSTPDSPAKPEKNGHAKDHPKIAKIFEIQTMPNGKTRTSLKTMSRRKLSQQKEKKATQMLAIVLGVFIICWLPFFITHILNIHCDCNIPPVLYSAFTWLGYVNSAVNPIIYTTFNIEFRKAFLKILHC
Method in brief: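 cAMP accumulation in DRD2-HEK293 cells measured by HTRF after 1 h detection; compounds added 10 min before NKH477 (200nM […]) forskolin-analogue stimulation, 30 min at room temperature, with Ro20-1724 present at 0.1 mM final.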

[17] = target: Beta-2 adrenergic receptor (Homo sapiens) (UniProt P07550); experiment: Adrenergic beta2 receptor (ADRB2) small molecule agonists, cell-based qHTS assay (AID 1963593);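 also: CHO cells stably overexpressing human ADRB2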
Method in brief: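 CHO cells stably over-expressing ADRB2 were plated overnight at 37C, then dosed with compounds plus a stimulation mix containing 100uM IBMX and 25uM Ro-20-1724 for 0.5hr at room temperature. cAMP was measured by HTRF competition, 1hr.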

[18] = target: D(2) dopamine receptor (Homo sapiens) (UniProt P14416); experiment: Dopamine D2 receptor (DRD2) small molecule antagonists, cell-based qHTS assay (AID 1963595; active = well fitted inhibition curve with a large enough effect in the signal ratio in the repeat runs, with a control signal flat; the % refers to the signal ratio)
Method in brief: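 In this cell-based antagonist screen, compounds act for 10 min at room temperature before a 30 min challenge with 12 nM quinpirole and 200 nM NKH477. cAMP is quantified by HTRF competition in DRD2-HEK293 cells containing 0.1 mM Ro20-1724.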

[19] = p53 small molecule agonists, cell-based qHTS assay with rat liver microsomes: qHTS cell viability counter screen (AID 1963580); also: nearly all actives have a fitted effect of over 45% in size
Method in brief: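 HCT-116 p53RE-bla, 4,000 cells/well, 5 h pre-incubation; cpd + rat liver microsomes 0.5 mg/mL + NADPH 0.5 mg/mL (final); 16 h, 37 C; CellTiter-Glo, 30 min RT; luminescence.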

[20] = cAMP Responsive Elements (CRE) small molecule agonists, cell-based qHTS assay (AID 1963590)
Method in brief: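 A CRE-responsive beta-lactamase reporter in HEK 293T cells was used. Treatment ran 3 h at 37 C; detection used LiveBLAzer B/G FRET substrate for 2 h at room temperature.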

Measured: Potency

Nc1cc(=O)[nH]c(N)n1
not listed: [17] | [18] | [19] | [20]
inactive: all other assays above

Cc1cc(C)c(C)c(O)c1
not listed: [6] | [12] | [19] | [20]
inactive: all other assays above

C=CC(C)(O)CCC=C(C)C (stereo not given)
not listed: [5] | [6] | [9] | [16] | [17]
inactive: all other assays above

COc1ccccc1NC(=O)CC(C)=O
not listed: [8] | [17] | [18] | [20]
inactive: all other assays above

Cc1cccc(N)n1
not listed: [10]
inactive: all other assays above

COc1ccc(COC(C)=O)cc1
not listed: [5] | [6] | [9]
inactive: all other assays above

C=CC(C)(O)CC/C=C(/C)CCC=C(C)C (stereo not given)
not listed: [6] | [17]
inactive: all other assays above

CN(C)/N=N/c1nc[nH]c1C(N)=O
not listed: [5] | [6] | [9] | [10] | [11] | [12] | [13]
inactive: all other assays above
